Insulin prom inh: TRM-6 insulin promoter activity inhibition; TRM-6 cells (human fetal islet line), insulin promoter-eGFP reporter, imaging; reporter expression induced with tamoxifen; inhibition, % at 2 µM; 130,000 compounds, 0.9% hits;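 active means inhibition above the mean plus 3 SD, with well images judged a real hit on visual review, cut at about 60% in these data, passing the limit was not always enough; inconclusive means inhibition over the cutoff but images rejected on review; inactive means inhibition not above the cutoff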
Ins promoter up: MIN6 insulin promoter up-regulation | z-score at 5 µM | 190,000 compounds, 0.3% hits | MIN6 insulin promoter-GFP reporter, high-content imaging; active compounds read high;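 active means z-score above 3 at 5 µM with at least 500 cells counted in the well; inconclusive means wells under 500 cells, flagged as cytotoxic or low count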
eIF4E 4G PPI: inhibitors of eIF4E and eIF4G interaction in translation initiation | P63073+Q04637 | TR-FRET eIF4E-eIF4GI(517-606) binding, 2 h | inhibition, % at 21.7 µM | 220,000 compounds, 0.37% hits;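 active means inhibition above about 30%, limit read from the data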;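 further: 0% = full FRET control wells and 100% = background wells lacking eIF4GI fragment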
PERK inh: human PERK inhibition, primary cell-based screen. Q9NZJ5. CHO PERK-DD fusion, SEAP luminescence translation reporter. 220,000 compounds, 0.17% hits. inhibition, % at 5.6 µM. AID 1416;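 active means inhibition above the mean inhibition of all tested compounds plus 3 SD, set separately per screening campaign, cut at about 2.9% in these data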;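 further: PERK kinase domain activated by AP20187 dimerizer at 100 nM; 0% = DMSO with dimerizer and 100% = rapamycin at 8.4 µM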
Autophagy mod: alters autophagy in cells. 190,000 compounds, 0.98% hits. calls only at 10 µM (by protocol). MEF GFP-LC3 puncta imaging; test concentration mostly 10 µM;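 active means percentage of spot-positive cells more than 3 SD above its plate mean, without a fluorescence outlier flag or 80% toxicity; inconclusive means no clear call, values can overlap the other calls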;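 further: spot-positive cell cutoff set from DMSO-treated cells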
Starred values were filed as active, the others as inactive; [ ] = another dose, or the depositor's remark. The list is not random: actives were taken first. Their share in the collection is about 2%.

What do the screens show for `O=C(O)/C=C/C(=O)c1ccc2c(c1)NC(=O)CO2`?
Insulin prom inh: -7; Ins promoter up: -0.51; eIF4E 4G PPI: -1; PERK inh: 2; Autophagy mod: inactive

What do the screens show for `CC(/C=N\NC(=O)CN1CCN(S(=O)(=O)c2ccc(C)cc2)CC1)=C\c1ccccc1`?
Insulin prom inh: -26; Ins promoter up: 0.43; eIF4E 4G PPI: 33*[fluorescence artefact?]; PERK inh: 0; Autophagy mod: inactive

Results for O=C(/C=C/c1cn(CC(O)CN2CCCCC2)c2ccccc12)c1cccs1 (centres undefined) ?
Ins promoter up: 4.6*; eIF4E 4G PPI: 20; PERK inh: -1; Autophagy mod: active

What do the screens show for `COC(=O)c1ccccc1NC(=O)c1ccc(Cn2cc(Cl)cn2)o1`?
Insulin prom inh: -59; Ins promoter up: -0.69; eIF4E 4G PPI: -4; PERK inh: 0; Autophagy mod: inactive

How did CCCc1nc2ccccc2[nH]1 do in these assays?
Insulin prom inh: 80*; eIF4E 4G PPI: 4; PERK inh: 1; Autophagy mod: inactive

How did COc1ccc(NC(=O)c2ccc(C(=O)c3ccccc3)o2)cc1 do in these assays?
Insulin prom inh: 90*; Ins promoter up: 0.62; eIF4E 4G PPI: -13; PERK inh: 1; Autophagy mod: inactive

Results for C=C(C)CC(c1ccccc1)N(C(C)=O)c1ccco1 (centres undefined) ?
Insulin prom inh: -16; Ins promoter up: 0.07; eIF4E 4G PPI: 2; PERK inh: 1; Autophagy mod: inactive

What do the screens show for `CN1c2ccsc2C(O)=C(C(=S)Nc2ccccc2)S1(=O)=O`?
Insulin prom inh: 39; Ins promoter up: 0.2; eIF4E 4G PPI: 6; PERK inh: 0; Autophagy mod: inactive

How did CCN(CC)c1nc(OCCNC(=O)Nc2ccccc2)nc(N(CC)CC)n1 do in these assays?
Insulin prom inh: 71*; Ins promoter up: 1.1; eIF4E 4G PPI: -11; PERK inh: -2; Autophagy mod: inactive

What do the screens show for `COc1ccc(CNC(=O)CS(=O)Cc2nc(-c3ccc(C)cc3)oc2C)cc1` (centres undefined)?
Ins promoter up: -0.19; eIF4E 4G PPI: 3; PERK inh: -1; Autophagy mod: inactive

Results for O=C1CC(N2CCN(Cc3ccc4c(c3)OCO4)CC2)C(=O)N1c1cccc(Cl)c1 (centres undefined) ?
Insulin prom inh: -11; Ins promoter up: 0.05; eIF4E 4G PPI: 66*; PERK inh: 1; Autophagy mod: inactive

How did COc1c2ccccc2c(OC)c2ccccc12 do in these assays?
Insulin prom inh: 41; Ins promoter up: 0.09; eIF4E 4G PPI: 6; PERK inh: 0; Autophagy mod: active

Results for O=C(O)c1cccc2c1C(=O)c1ccccc1-2 ?
Ins promoter up: 0.03; eIF4E 4G PPI: 1; PERK inh: 1

Results for CCN(CC)CCN1C(=O)c2oc3ccccc3c(=O)c2C1c1cccc(Br)c1 (centres undefined) ?
Insulin prom inh: 0; eIF4E 4G PPI: 0; PERK inh: -1; Autophagy mod: inactive

What do the screens show for `COc1ccccc1-c1cc(C(F)(F)F)nc(S(=O)(=O)CCCC(=O)Nc2cccnc2Cl)n1`?
Insulin prom inh: 73*; Ins promoter up: 0.58; eIF4E 4G PPI: 0; PERK inh: 1; Autophagy mod: inactive

What do the screens show for `CCOc1ccc2nc(SCC)[nH]c2c1`?
Insulin prom inh: 86*; Ins promoter up: -0.36; eIF4E 4G PPI: 1; PERK inh: 0; Autophagy mod: inactive

What do the screens show for `CN(C)c1ccc(/C=C(/C#N)C(=O)NCc2ccccc2)o1`?
Insulin prom inh: -227; Ins promoter up: 16*; eIF4E 4G PPI: 2; PERK inh: 0; Autophagy mod: active

Results for C=CCN1C(=O)/C(=C/C=C2/N(CC)c3ccc(S(=O)(=O)N(C)C)cc3N2CC)SC1=S ?
eIF4E 4G PPI: -3; PERK inh: 0; Autophagy mod: active

What do the screens show for `CC(NC(=O)C(CC(=O)OC(C)(C)C)NC(=O)OC(C)(C)C)C(N)=O` (centres undefined)?
Ins promoter up: -0.61; eIF4E 4G PPI: 1; PERK inh: 0; Autophagy mod: inactive

How did CC1Cc2ccccc2N1C(=O)CN(C)S(=O)(=O)c1cccc2cccnc12 (centres undefined) do in these assays?
Ins promoter up: -0.77; eIF4E 4G PPI: 4; PERK inh: 0; Autophagy mod: inactive

How did Cc1cc(C(F)(F)F)c(C#N)c(SCC(=O)Nc2nc3ccccc3s2)n1 do in these assays?
Ins promoter up: 1.8; eIF4E 4G PPI: 19; PERK inh: 1; Autophagy mod: active

How did COc1cccc(C2=NO[C@@H]3C(=O)N(c4ccc5c(c4)OCCO5)C(=O)[C@H]23)c1OC do in these assays?
Insulin prom inh: 80*; Ins promoter up: -0.43; eIF4E 4G PPI: 0; PERK inh: 0; Autophagy mod: inactive
